Results with a measured potency or affinity are listed apart. Active and inactive are the calls of the source.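 Rule for the calls: active = average duplicate choline uptake below buffer control mean minus 3 SD, with a fitted dose curve; inactive = the rest.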

The source of these data is PubChem BioAssay AID602208 (Johns Hopkins Ion Channel Center, 2012).

The target of this experiment is High affinity choline transporter 1 (Homo sapiens) (UniProt Q9GZV3). The experiment is described as follows: inhibitors of CHT choline uptake, dose response, cell-based, 3H-choline uptake, CHT LV-AA trafficking mutant, CRC (AID 602208). Particulars: HEK293 CHT LV-AA cells.
High affinity choline transporter 1 (Homo sapiens), sequence (Q9GZV3 whole entry, looked up): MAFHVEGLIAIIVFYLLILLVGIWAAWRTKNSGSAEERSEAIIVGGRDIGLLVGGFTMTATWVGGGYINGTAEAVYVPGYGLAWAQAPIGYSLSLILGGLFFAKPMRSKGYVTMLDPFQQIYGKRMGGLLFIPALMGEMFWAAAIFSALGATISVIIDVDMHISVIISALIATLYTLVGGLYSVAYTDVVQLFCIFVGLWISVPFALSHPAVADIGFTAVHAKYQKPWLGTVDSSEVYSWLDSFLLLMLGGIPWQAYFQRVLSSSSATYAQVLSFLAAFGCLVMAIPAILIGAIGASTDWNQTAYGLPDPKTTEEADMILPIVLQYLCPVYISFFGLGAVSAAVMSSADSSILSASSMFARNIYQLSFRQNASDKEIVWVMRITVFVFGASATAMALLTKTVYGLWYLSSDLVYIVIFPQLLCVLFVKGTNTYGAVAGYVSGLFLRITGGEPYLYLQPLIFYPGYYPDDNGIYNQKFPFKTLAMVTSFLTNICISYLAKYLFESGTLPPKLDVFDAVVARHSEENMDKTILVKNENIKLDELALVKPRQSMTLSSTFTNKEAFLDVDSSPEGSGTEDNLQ
As to `CCc1cccc(CC)c1NC(=O)c1cccc(S(=O)(=O)N2CCN(C)CC2)c1`, the molecule was called inactive.

With `CC1CCCCC1NC(=O)c1cccc(S(=O)(=O)N2CCN(C)CC2)c1` (configuration not stated), the molecule was called inactive.

For the molecule `Cc1cc(C)c(C(=O)Nc2ccc(S(=O)(=O)Nc3ccccn3)cc2)c(C)c1`, the molecule was classed as inactive.

With `Cc1cc(NS(=O)(=O)c2ccc(NC(=O)c3ccc(Cl)cc3Cl)cc2)no1`, the outcome was inactive.

For `CCN(CC)S(=O)(=O)c1cc(C(=O)Nc2nncs2)c(Cl)cc1Cl`, the call was inactive.

Take `COc1cc(NS(=O)(=O)c2ccc(NC(=O)c3ccc(Cl)cc3Cl)cc2)ncn1`: the molecule was called inactive.

Take `Cc1cc(NS(=O)(=O)c2ccc(NC(=O)C(C)Oc3cccc(C)c3C)cc2)nc(C)n1` (configuration not stated): the molecule was classed as inactive.
